Among all 52,000 compounds or so, about 4,300 (8.3%) were called active. This excerpt belongs to a sample that is enriched for actives. Values without a mark were called inactive. Rule as the data show it: active = survival mostly below about 52% (no sharp cut-off); inactive = mostly above about 56%.
system: DeltatarO mutant; test: growth inhibition of S. aureus wild type versus tarO mutant, primary screen, teichoic acid synthesis inhibitors, RN4220, OD600 (AID 463173); conditions: OD600, 18 h, hits give low values, screened at 18.75 µg/mL (by protocol)

First: Cc1cccc(C)c1NC(=O)c1csc2c1CCCC2
Second: CCCCNC(=O)c1ccc2c(c1)N(CC)C(=O)c1ccccc1S2
The survival of the first is lower: 90% for the first, 102% for the second.

Compared with `COc1ccc(-c2cc(-c3ccccc3)nc3c2COc2ccc(F)cc2-3)cc1`, `COc1ccc2nc(NC(=O)c3nc(SCc4ccc(F)cc4)ncc3Cl)sc2c1` is lower in survival: 73% for the first, 53% for the second.

First: CCCc1c(O)nc(SCC(=O)N2CCCCC2)[nH]c1=O
Second: O=C(NC1CCN(C(=O)NC2CCCCC2)CC1)c1ccc(F)cc1
The survival of the first is lower: 69% for the first, 85% for the second.

First: O=C(Nc1nc2ccc(F)cc2s1)c1nc(SCc2ccccc2F)ncc1Cl
Second: Cc1ccccc1CSc1ncc(Cl)c(C(=O)Nc2nc3ccc(F)cc3s2)n1
The survival of the first is lower: 48% for the first, 100% for the second.

Compared with `CCOc1ccc2nc(NC(=O)c3nc(SCc4ccc(C)cc4)ncc3Cl)sc2c1`, `Cc1ccc(CSc2ncc(Cl)c(C(=O)Nc3nc4ccc(C)cc4s3)n2)cc1` is lower in survival: 54% for the first, 53% for the second.

Going from `CCSc1ncc(Cl)c(C(=O)Nc2nc3ccc(OC)cc3s2)n1` to `COc1ccc2nc(NC(=O)c3nc(SC(C)C)ncc3Cl)sc2c1`, the survival rises from 83% to 93%.

Going from `CCCSc1ncc(Cl)c(C(=O)Nc2nc3ccc(OCC)cc3s2)n1` to `CCCSc1ncc(Cl)c(C(=O)NCc2ccc(OC)cc2)n1`, the survival falls from 63% to 52%.

First: CCCN(CCC)C(=O)Cn1c(=O)n(-c2cccc(C(F)(F)F)c2)c(=O)c2c(C)c(C)sc21
Second: CCCCN(CC)CCCNC(=O)c1cc2c(=O)[nH]c3ccccc3c2s1
The survival of the first is lower: 44% for the first, 151% for the second.

Compared with `CCC1SC(=S)N(CC(=O)O)C1=O` (configuration not stated), `CCOCCCNC(=O)Cn1ncc2c([nH]c3ccc(C)cc32)c1=O` is lower in survival: 100% for the first, 83% for the second.

First: O=C1NC(c2ccccc2)/C(=C(\O)c2ccccc2)C1=O (configuration not stated)
Second: N#Cc1ccccc1NC(=O)C(=O)NCC(c1cccnc1)N1CCc2ccccc21 (configuration not stated)
The survival of the first is higher: 70% for the first, 53% for the second.

Going from `Cc1nc2ccn(Cc3cccs3)c(=O)c2cc1C(=O)N1CCN(c2ccccc2)CC1` to `Cc1nn(-c2cc(N3CCOCC3)ccc2N)c(=O)c2ccccc12`, the survival falls from 83% to 76%.

Going from `CCCSc1ncc(Cl)c(C(=O)NCc2ccc(C)cc2)n1` to `CCCSc1ncc(Cl)c(C(=O)Nc2ccc(S(=O)(=O)Nc3ncccn3)cc2)n1`, the survival rises from 57% to 67%.

First: COc1ccc(OC)c(NC(=O)c2nc(SCc3ccccc3F)ncc2Cl)c1
Second: CCOc1ccc(C2C(C(N)=O)=C(C)Nc3nc(-c4ccc(OC)cc4)nn32)cc1 (configuration not stated)
The survival of the first is lower: 70% for the first, 87% for the second.

Going from `Cc1ccc(-c2nnc(SCC(=O)NCc3ccccc3)o2)cc1` to `Cc1ccc(CCNC(=O)C2CCCN(c3nnc(C)c4c(C)n(-c5ccccc5)nc34)C2)cc1` (configuration not stated), the survival falls from 142% to 80%.

First: CCN(CC)c1ccc(CNCCCSc2nnnn2C)cc1
Second: Cc1nnc(NC(=O)CSc2nccn2-c2ccc(Cl)cc2)s1
The survival of the first is lower: 88% for the first, 104% for the second.

Compared with `COc1cc(C)c(S(=O)(=O)N2CCCC(C)C2)cc1C` (configuration not stated), `COc1ccc(C)cc1NC(=O)C1CCC(CNS(=O)(=O)c2ccc3c(c2)CCCC(=O)N3)CC1` (configuration not stated) is lower in survival: 81% for the first, 67% for the second.

First: COc1ccc(N2CCN(C(=O)C(C)n3c(=O)cc(C(F)(F)F)c4c(C)nn(C)c43)CC2)cc1 (configuration not stated)
Second: Cc1cccc(NC(=O)C(=O)NCC(c2cccnc2)N2CCc3ccccc32)c1C (configuration not stated)
The survival of the first is higher: 97% for the first, 53% for the second.

First: O=C(NCC(c1cccnc1)N1CCc2ccccc21)C(=O)Nc1ccccc1F (configuration not stated)
Second: CCc1ccccc1NC(=O)C(=O)NCC(c1cccnc1)N1CCc2ccccc21 (configuration not stated)
The survival of the first is higher: 101% for the first, 58% for the second.

Compared with `O=C(NCC(c1cccnc1)N1CCc2ccccc21)c1ccc(F)cc1` (configuration not stated), `O=C(NCC(c1cccnc1)N1CCc2ccccc21)c1ccc(F)c(F)c1` (configuration not stated) is lower in survival: 100% for the first, 52% for the second.

`CCCSc1ncc(Cl)c(C(=O)Nc2nc3ccc(C)cc3s2)n1` was tested, and the survival was 49% (active).
In the case of `COc1ccc2nc(NC(=O)c3nc(SCc4cccc(C)c4)ncc3Cl)sc2c1`, the survival is reported as 37% (active).
`Cc1cccc(CSc2ncc(Cl)c(C(=O)Nc3nc4ccc(F)cc4s3)n2)c1` was tested, and the survival was 33% (active).
`CCOc1ccc2nc(NC(=O)c3nc(SC(C)C)ncc3Cl)sc2c1` was tested, and the survival was 41% (active).
For `CCCSc1ncc(Cl)c(C(=O)Nc2ccc(OC)cc2OC)n1`, the survival was 46% (active).
In the case of `CCCSc1ncc(Cl)c(C(=O)Nc2ccc(CC)cc2)n1`, the survival is reported as 42% (active).
`O=C(NCC(c1cccnc1)N1CCc2ccccc21)c1cccc(Br)c1` (configuration not stated) was tested, and the survival was 41% (active).
In the case of `O=C(NCC(c1cccnc1)N1CCc2ccccc21)c1cccc(C(F)(F)F)c1` (configuration not stated), the survival is reported as 45% (active).
`O=C(NCC(c1cccnc1)N1CCc2ccccc21)c1cccc(F)c1` (configuration not stated) was tested, and the survival was 44% (active).

— PubChem BioAssay AID463173 (ICCB-Longwood Screening Facility, Harvard Medical School, 2010)
